An excerpt weighted towards active compounds, which were near 12% of everything screened.
Sfp inh: Sfp phosphopantetheinyl transferase inhibition; Potency, µM, for inactives: largest response in the series, negative = inhibition, actives largely listed as inhibitors; Q9F4F7; Biochemical Sfp PPTase activity, qHTS; AID 1490; hit rate 3.5% among 310,000;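 note: the enzyme is Sfp with the accession as filed and its product quenches rhodamine fluorescence; 0% = enzyme reaction without inhibitor and -100% = no enzyme wells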
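After 15 min at room temperature with compound, 15 nM Sfp received 5 uM rhodamine-CoA plus 12.5 uM BHQ-2-ybbR (50 mM Hepes pH 7.6, 10 mM MgCl2). Rate came from the fluorescence difference over 30 min, ex 525/em 598 nm.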
G9a block: blocks human histone lysine methyltransferase G9a. hit rate 8.8% among 350,000. G9a H3K9 monomethylation, AlphaScreen, 2 h. Potency, µM (top dose mostly 102 µM), inactives show at the highest dose activity, negative = inhibition, most hits filed as inhibitors. Q96KQ7; note: % is set by controls: 0 for no effect and ±100 for the full control effect; nearly all actives have a fitted effect of over 75% in size
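Signal arises when biotinylated H3K9 peptide, once monomethylated, bridges streptavidin donor and antibody-captured acceptor beads. Enzyme at 20 nM was preincubated 15 min with test compounds; peptide 500 nM and SAM 20 uM then reacted for 2 h.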
BAZ2B inh: BAZ2B (human) inhibition; Q9UIF8; AlphaScreen BAZ2B-H3K14Ac peptide displacement; Potency, µM (highest dose often 114 µM), without a hit: at the highest dose activity change, negative = inhibition, most hits filed as inhibitors; hit rate 4.4% among 360,000; AID 504333; note: % is set by controls: 0 for no effect and ±100 for the full control effect; nearly all actives have a fitted effect of over 60% in size
Target sequence (Q9UIF8 whole entry, looked up): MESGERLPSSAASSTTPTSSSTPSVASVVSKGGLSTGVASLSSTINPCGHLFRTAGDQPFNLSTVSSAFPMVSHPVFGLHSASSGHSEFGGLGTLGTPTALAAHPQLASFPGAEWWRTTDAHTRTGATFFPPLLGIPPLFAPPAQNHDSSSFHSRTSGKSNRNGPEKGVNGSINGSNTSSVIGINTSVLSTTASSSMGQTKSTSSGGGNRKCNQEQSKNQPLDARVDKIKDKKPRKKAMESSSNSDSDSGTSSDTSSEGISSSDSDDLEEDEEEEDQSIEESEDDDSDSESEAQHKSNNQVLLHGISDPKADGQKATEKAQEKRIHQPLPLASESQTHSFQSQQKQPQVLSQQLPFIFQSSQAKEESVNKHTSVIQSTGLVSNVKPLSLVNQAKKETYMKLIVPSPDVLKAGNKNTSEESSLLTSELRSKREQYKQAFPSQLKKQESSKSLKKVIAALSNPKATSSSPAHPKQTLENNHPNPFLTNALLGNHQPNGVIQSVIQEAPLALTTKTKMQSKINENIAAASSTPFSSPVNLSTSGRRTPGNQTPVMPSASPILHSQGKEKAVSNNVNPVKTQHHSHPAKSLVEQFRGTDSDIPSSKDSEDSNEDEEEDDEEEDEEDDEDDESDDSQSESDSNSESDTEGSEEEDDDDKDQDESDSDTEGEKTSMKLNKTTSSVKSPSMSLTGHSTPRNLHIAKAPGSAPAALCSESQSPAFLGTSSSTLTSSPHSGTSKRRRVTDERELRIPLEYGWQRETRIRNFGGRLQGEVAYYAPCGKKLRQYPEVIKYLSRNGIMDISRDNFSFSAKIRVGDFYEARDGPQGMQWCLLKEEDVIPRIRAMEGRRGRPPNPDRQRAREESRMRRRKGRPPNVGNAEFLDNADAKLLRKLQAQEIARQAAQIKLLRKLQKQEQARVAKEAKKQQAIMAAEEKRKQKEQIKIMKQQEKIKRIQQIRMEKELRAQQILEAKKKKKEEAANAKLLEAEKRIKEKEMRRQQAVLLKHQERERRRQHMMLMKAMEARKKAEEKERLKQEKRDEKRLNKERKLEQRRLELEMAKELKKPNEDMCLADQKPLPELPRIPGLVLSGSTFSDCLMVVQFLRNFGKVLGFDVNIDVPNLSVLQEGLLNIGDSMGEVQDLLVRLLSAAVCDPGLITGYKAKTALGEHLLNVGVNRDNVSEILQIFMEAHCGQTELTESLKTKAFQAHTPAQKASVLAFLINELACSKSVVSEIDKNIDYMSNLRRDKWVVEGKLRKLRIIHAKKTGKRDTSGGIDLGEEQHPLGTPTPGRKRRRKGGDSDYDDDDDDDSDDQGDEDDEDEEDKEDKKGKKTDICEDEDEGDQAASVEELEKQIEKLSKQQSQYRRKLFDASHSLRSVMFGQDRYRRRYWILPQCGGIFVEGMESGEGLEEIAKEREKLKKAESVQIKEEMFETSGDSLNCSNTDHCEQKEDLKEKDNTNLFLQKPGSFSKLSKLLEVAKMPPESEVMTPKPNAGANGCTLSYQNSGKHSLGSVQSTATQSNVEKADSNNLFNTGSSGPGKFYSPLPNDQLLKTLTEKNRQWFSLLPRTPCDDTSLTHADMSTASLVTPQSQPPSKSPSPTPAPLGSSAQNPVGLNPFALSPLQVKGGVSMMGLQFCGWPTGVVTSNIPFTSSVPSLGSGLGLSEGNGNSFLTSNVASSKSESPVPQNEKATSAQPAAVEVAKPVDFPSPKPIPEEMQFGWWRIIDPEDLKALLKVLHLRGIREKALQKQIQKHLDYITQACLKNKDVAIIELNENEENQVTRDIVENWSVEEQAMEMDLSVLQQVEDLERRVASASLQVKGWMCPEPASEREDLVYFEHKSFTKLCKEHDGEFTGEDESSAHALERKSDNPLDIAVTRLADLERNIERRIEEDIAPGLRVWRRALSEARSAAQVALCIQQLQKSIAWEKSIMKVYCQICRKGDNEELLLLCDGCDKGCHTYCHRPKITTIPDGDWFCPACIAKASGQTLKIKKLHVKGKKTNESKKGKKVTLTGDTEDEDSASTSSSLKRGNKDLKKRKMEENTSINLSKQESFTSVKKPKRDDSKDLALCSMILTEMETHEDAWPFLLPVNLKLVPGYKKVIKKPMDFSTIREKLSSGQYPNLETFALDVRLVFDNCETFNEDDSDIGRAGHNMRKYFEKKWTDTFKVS
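Complex of BAZ2B and biotin-H3K14Ac (50 nM apiece) forms over 30 min at RT, then faces library compounds up to 110 uM for another 30 min; AlphaScreen beads added, 20 min dark incubation, luminescence read.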
JMJD2A Tudor: JMJD2A Tudor domain (human) inhibition; O75164; AlphaScreen JMJD2A-Tudor / H3K4me3 peptide binding; Potency, µM (series often up to 114 µM), for the others: top-dose activity change, negative = inhibition, usual class: inhibitors; hit rate 4.4% among 390,000; AID 504339; note: % is set by controls: 0 for no effect and ±100 for the full control effect; nearly all actives have a fitted effect of over 50% in size
HP1b binding inh: inhibitors of HP1-beta chromodomain binding to methylated histone tails; P83916; AlphaScreen HP1-beta / biotin-H3K9me3 peptide binding; Potency, µM (titrated, usually from 114 µM), for inactives: at the top dose activity change, negative = inhibition, usual class: inhibitors; hit rate 0.56% among 390,000; AID 540317; note: nearly all actives have a fitted effect of over 70% in size
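AlphaScreen: HP1-beta (50 nM) preformed 30 min with biotin-H3(1-18)K9me3 peptide (50 nM) in PBS pH 7.4, 0.01% Tween-20. Compound added for 30 min at RT, then streptavidin donor/nickel chelate acceptor beads (10 ug/mL) for 30 min.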
L3MBTL1 inh: inhibitors of human L3MBTL1. AlphaScreen L3MBTL1–H3K9me1 peptide binding. Potency, µM (highest dose often 57.1 µM), without a hit: at the top dose activity, negative = inhibition, hits mostly inhibitors. hit rate 0.66% among 230,000. AID 485360; note: % is set by controls: 0 for no effect and ±100 for the full control effect; nearly all actives have a fitted effect of over 60% in size
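L3MBTL1 (50 nM) pre-complexed 30 min with biotinylated H3(1-15)K9me1 peptide (75 nM), then compounds added for 30 min at room temperature; AlphaScreen streptavidin donor/nickel chelate acceptor beads (10 ug/mL final) read after 30 min dark incubation.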
The depositor's hits bear a star; u = inconclusive; x = no result given; [ ] = dose if it differs, or a comment. Calls come from the whole dose curve; as a rule, active = well fitted curve in the direction sought with a large enough effect; inconclusive = small, poorly fitted or top-dose-only effect, or another doubt; inactive = no such curve, though single readings can be large; an effect the other way counts as inactive or inconclusive. Potency is the fitted concentration of half-maximal effect.

SMILES	Sfp inh	G9a block	BAZ2B inh	JMJD2A Tudor	HP1b binding inh	L3MBTL1 inh
Cc1ccccc1CN1CCc2nc(Nc3ccc4c(c3)OCCO4)ncc2C1	x	u	22µM*	35µM*	-11%	x
S=c1[nH]nc(C2CCCCC2)n1/N=C/c1ccc(Cl)cc1	u	40µM*	-22%	-31%	13%	x
Cc1nn(C(C)c2n[nH]c(=S)n2-c2ccc(F)cc2)c(C)c1[N+](=O)[O-] (stereo unspecified)	4%	4.5µM*	0%	25µM*	18%	22%[11.4 µM]
O=C(COc1ccc(Cl)cc1Cl)NN1C(=O)/C(=C\c2ccc(Cl)cc2)SC1=S	10%	44%[59 µM]	-15%	-11%	19%	x
COc1ccc(/C=C/C(=O)c2ccc(O)cc2O)cc1OC	-37%	-27%[2.33 µM]	x	x	x	x
CCC1CCC(N2CCN(c3ccc([N+](=O)[O-])cc3)CC2)CC1 (stereo unspecified)	2%	x	71µM*	u	-1%	-8%
O=C1CCCC2=C1C1(CCC1)N=C(Nc1nc3ccccc3o1)N2	x	x	x	-23%	x	x
Cc1cc2nc(-c3cccc(NC(=O)CSc4ccc(Cl)cc4)c3)oc2cc1C	x	-1%[59 µM]	-15%	-3%	55%	x
COc1ccc(C(=S)N2CCC(C(N)=O)CC2)cc1Br	40µM*	u	-1%	-17%	-20%	-1%
CCS(=O)(=O)N1CCN(C2CCC(c3ccccc3)CC2)CC1 (stereo unspecified)	u	10µM*	50µM*	x	x	-4%
COc1ccccc1N1CCN(C2CCN(C(=O)COc3cccc(C)c3)CC2)CC1	-25%	8.9µM*	79µM*	5.6µM*	u	-1%
Nn1cnnc1N/N=C/c1cccc(Cl)c1Cl	u	u	u	-7%	61%	x
CCOC(=O)c1ccccc1NC(=O)COC(=O)c1ccccc1C(=O)N(C)c1ccccc1	x	-7%[2.33 µM]	2%	-23%	35%	-6%
CC(C)Cc1nc(SCC(=O)N2CCCC2)c2c(=O)n(C)c(=O)n(C)c2n1	11%	48%	-1%	-32%	26%	x
Cc1ccc(-n2c3c(cc(C(=O)Nc4ccccc4C(N)=O)c2=O)C(=O)CC(C)(C)C3)cc1	x	-6%[59 µM]	5%	5%	36%	x
O=Cc1c[nH]c2ccccc12	x	x	x	-11%	25%	x
COc1cccc2[nH]c3c(N4CCN(Cc5ccc6c(c5)OCO6)CC4)ncnc3c12	-8%	45µM*	35µM*	x	x	7%
C/C(=N\NC(=O)c1ccc(NS(=O)(=O)c2cccs2)cc1)c1ccc(O)cc1O	13%	x	10µM*	-16%	36%	-17%
COc1cc([N+](=O)[O-])cc(/C=N/NC(=O)Cn2cncn2)c1O	16%	u	32µM*	25µM*	22%	u
C=CCNC(=S)NNC(=O)COc1ccc(Br)cc1	17%	32µM*	5%	u	25%	1%
O=c1c(-c2cccs2)nc2cncnc2n1-c1ccccc1	8%	-19%[0.501 µM]	x	x	x	x
O=C(CNCC1CCCO1)Nc1ccccc1N1CCCCCC1 (stereo unspecified)	-9%	45µM*	u	u	-14%	-3%
CCCCCCCCCCOC(=O)Cn1c(COc2cccc(C)c2)[n+](C)c2ccccc21	56µM*	23%[0.501 µM]	-7%	-30%	44%	-6%[2.29 µM]

Assay outcomes: PubChem BioAssay, National Center for Advancing Translational Sciences (NCATS)
